# Laboratory results taken from PubChem BioAssay (NCI).
# The panel holds about 83,000 compounds, 20% with a hit somewhere; the sample as a whole holds those more often.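 Interpretation: 100, growth as untreated; towards 0, rising growth inhibition; 0, no net growth; 0 to -100, cell death. Compounds scoring below 10 were considered active.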 A number with no mark means an inactive call. Calls of active or inactive are those of the source.
# Experiments:
# Assay in all cases: NCI-60 one-dose screen, 48 h (100 = growth as untreated, 0 = no growth, -100 = all killed)
# SR leukemia = details: 10 µM unless noted
# RPMI-8226 leukemia = details: 10 µM unless noted
# OVCAR-8 ovarian = details: 10 µM unless noted
# OVCAR-5 ovarian = details: 10 µM unless noted
# OVCAR-4 ovarian = details: 10 µM unless noted
# SK-OV-3 ovarian = details: 10 µM unless noted
# IGROV1 ovarian = details: 10 µM unless noted
# OVCAR-3 ovarian = details: 10 µM unless noted
# NCI/ADR-RES ovarian = details: 10 µM unless noted
# T-47D breast = details: 10 µM unless noted
# MDA-MB-435 melanoma = details: 10 µM unless noted
# SW-620 colon = details: 10 µM unless noted
# MCF7 breast = details: 10 µM unless noted
# HCT-116 colon = details: 10 µM unless noted
# HCC-2998 colon = details: 10 µM
# KM12 colon = details: 10 µM unless noted
# BT-549 breast = details: 10 µM unless noted
SMILES,growth (SR leukemia),growth (RPMI-8226 leukemia),growth (OVCAR-8 ovarian),growth (OVCAR-5 ovarian),growth (OVCAR-4 ovarian),growth (SK-OV-3 ovarian),growth (IGROV1 ovarian),growth (OVCAR-3 ovarian),growth (NCI/ADR-RES ovarian),growth (T-47D breast),growth (MDA-MB-435 melanoma),growth (SW-620 colon),growth (MCF7 breast),growth (HCT-116 colon),growth (HCC-2998 colon),growth (KM12 colon),growth (BT-549 breast)
CNC(=O)c1cc(Oc2ccc(NC(=O)Nc3ccc(Cl)c(C(F)(F)F)c3)c(F)c2)ccn1,-32.6% (active),-34% (active),-1.84% (active),3.12% (active),8.63% (active),-16.7% (active),-20.8% (active),0.719% (active),-14.3% (active),-34.5% (active),-57% (active),-8.01% (active),-26.6% (active),-37.3% (active),-80.8% (active),-32.3% (active),–
O=C(NC1CCNCC1)c1[nH]ncc1NC(=O)c1c(Cl)cccc1Cl,2.12% (active),1.32% (active),9% (active),9.52% (active),8.44% (active),7.3% (active),10.2%,4.35% (active),85%,-3.82% (active),-43.3% (active),6.16% (active),3.78% (active),4.77% (active),-2.4% (active),8.2% (active),–
Cn1cc(-c2ccc(F)c(C(F)(F)F)c2)nc1C1CCN(c2ncnc3[nH]ncc23)CC1,55.4%,82.3%,47.8%,85.8%,80.4%,55.5%,55.2%,89.6%,61.2%,25.8%,93.3%,89.2%,61.4%,68.9%,95.5%,73.5%,–
COc1cc2c(Nc3ccc(Br)cc3F)ncnc2cc1OCC1CCN(C)CC1,-6.08% (active),26.8%,27.6%,34.8%,36.4%,-5.59% (active),-21.9% (active),42.4%,30.3%,-22.9% (active),-42.8% (active),31.8%,31.3%,24.3%,19.3%,38.1%,–
Clc1nc(Cl)c2ncn(CC#CCn3cnc4c(Cl)nc(Cl)nc43)c2n1,-52.6% (active),-56.6% (active),-34.8% (active),-2.99% (active),-70.8% (active),87.5%,-75.4% (active),-90.9% (active),59.8%,-21.5% (active),4.04% (active),-44.7% (active),-22.8% (active),-34.6% (active),–,-45.8% (active),–
Cn1cc(-c2[nH]c3cc(NC(=O)[C@H](N)C4CCCCC4)cc4c3c2C=NNC4=O)cn1,-15.7% (active),-18.1% (active),-29.5% (active),13%,20.9%,6.78% (active),-27.4% (active),-13% (active),–,-9.81% (active),-33.9% (active),-31.8% (active),-12.1% (active),-76% (active),32.6%,2.52% (active),-73.7% (active)
N#Cc1c(NC(=O)c2ccco2)[n+]([O-])c2cc(F)c(F)cc2[n+]1[O-],8.42% (active),17.8%,38.9%,119%,89.7%,99.4%,29.6%,102%,112%,71.8%,98%,87.5%,67.5%,101%,–,85%,–
CCN1CCN(CCCN(C[C@H]2Cc3ccccc3CN2)[C@H]2CCCc3cccnc32)CC1,53.6%,81.8%,85.3%,92.7%,89.5%,89.4%,94.5%,84.2%,92.1%,103%,105%,89.6%,100%,76.4%,102%,87.1%,–
NC1=Nc2cc(OCCCN3Cc4ccccc4C3)c(OCC3CC3)cc2C12CCCC2,-5.81% (active),33.8%,72%,83.5%,61.3%,70.1%,71.7%,75.7%,–,2.41% (active),38.1%,76.3%,47.5%,32.9%,1.52% (active),69.6%,68.6%
COc1ccc(Cl)c(Nc2nc3ccccc3nc2NS(=O)(=O)c2cccc(NC(=O)C(C)(C)N)c2)c1,54.9%,51.5%,53.3%,45.7%,68%,4.52% (active),-16.9% (active),36.9%,52.6%,-19.8% (active),53.5%,65.7%,20.3%,47%,54.8%,53.1%,–
CC1(O)CCC2CC3OC3(C)CCC3OC3(C)C(O)CC1C2(C)C (stereo not drawn),104%,84.4%,87.3%,120%,91.1%,109%,70%,118%,112%,116%,113%,99.2%,105%,121%,–,112%,–
Cc1cccc(Cl)c1NC(=O)c1cnc(Nc2cc(N3CCOCC3)cc(N3CCOCC3)c2)s1,15.7%,89.8%,-36.2% (active),23.3%,60.4%,-38.7% (active),-51.7% (active),19.7%,23.6%,0.787% (active),10.3%,82.2%,75%,11.5%,–,62.4%,–
COC1CCC(N2C(=O)CNc3ncc(-c4ccc(C(C)(C)O)nc4)nc32)CC1 (stereo not drawn),-0.973% (active),-2.19% (active),5.09% (active),9.72% (active),-7.38% (active),-27.6% (active),-2.9% (active),8.66% (active),3.73% (active),-24% (active),-27.9% (active),12%,3.23% (active),11.4%,–,7.39% (active),–
CCCCN1C(=O)c2cccc3c(-c4ccc5c(c4)ncn5C4CCCCC4)ccc(c23)C1=O,91.1%,108%,89.9%,98.3%,97.6%,92.3%,108%,101%,92.5%,81.9%,109%,107%,96.7%,91.7%,102%,92.2%,–
CCCNC(=O)c1cn2ncnc(Nc3cc(C(=O)NC4CC4)ccc3C)c2c1C,73.6%,75.9%,77.8%,17.6%,92.1%,70.5%,42.4%,103%,66.9%,65.3%,89.9%,39%,83.6%,101%,–,99.6%,–
COc1cc(F)c(F)c(Nc2ccc(I)cc2F)c1NS(=O)(=O)C1(C[C@H](O)CO)CC1,57.7%,37.8%,45.7%,13.5%,46%,51.3%,9.36% (active),83.1%,–,22.6%,24.3%,19.3%,61.5%,11.2%,-23.6% (active),24.2%,62.1%
Cn1nccc1Nc1nccc(-c2ccn([C@H](CO)c3ccc(Cl)c(F)c3)c(=O)c2)n1,112%,113%,104%,46.9%,98.8%,119%,82%,115%,89.7%,104%,55.4%,62.7%,93.1%,52.5%,36.9%,82.8%,–
O=C(NOCCO)c1cc(CN2OCCCC2=O)c(F)c(F)c1Nc1ccc(I)cc1F,65.6%,78.8%,52.1%,20.2%,64.5%,52.3%,21.2%,103%,58.1%,67.6%,36.9%,24.1%,88.7%,13.9%,-18.6% (active),26.6%,–
CN1C/C=C\CCOc2cccc(c2)-c2ccnc(n2)Nc2cccc(c2)C1,-29.1% (active),-42.5% (active),-22.4% (active),6.02% (active),-28.5% (active),-17.2% (active),-44.9% (active),3.03% (active),–,-42.4% (active),-85.2% (active),-5.5% (active),-33% (active),-50% (active),-40% (active),-53.3% (active),-69.4% (active)
